Data: paper PMC7819943, “Rice protein-binding microarrays: a tool to detect cis-acting elements near promoter regions in rice”
Whole data set: some 35,000 sequences, median “fluorescence intensity (a.u.)” near 10,000, cut for the highest 2% near 52,000. This is one part of a sample in which the highest values are shown more often than they occur.

What follows are sequences tested against T1, OsWOX13 (Oryza sativa, UniProt Q5QMM3 1-267) (assay: protein-binding microarray (RPBM); PBS, 2% BSA, 51.3 ng/ul salmon testes DNA, 50 uM zinc acetate, 200 nM TF, 25 C, 1 h; high values mean tight binding). Details: protein: recombinant; tags: N-terminal polyhistidine and DsRed monomer fusion (pET32a); label: CyDye5-dUTP incorporated in the synthesized complementary strand; 3' TTTTT single-stranded linker to array surface; dsDNA, one strand shown.
T1 sequence: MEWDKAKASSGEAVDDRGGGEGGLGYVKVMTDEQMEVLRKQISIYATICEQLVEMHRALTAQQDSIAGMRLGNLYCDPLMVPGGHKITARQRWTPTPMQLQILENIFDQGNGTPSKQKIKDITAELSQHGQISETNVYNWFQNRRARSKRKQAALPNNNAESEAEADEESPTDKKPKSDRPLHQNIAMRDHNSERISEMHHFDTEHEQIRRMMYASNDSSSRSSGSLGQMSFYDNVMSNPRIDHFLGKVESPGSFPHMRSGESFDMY
Procedure, shortened: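 The binding signal for each feature is its fluorescence intensity in arbitrary units. An Axon 4000B scanner was used to read a custom Agilent array that had been made double-stranded with Cy5-dUTP primer extension, blocked with 2% BSA, incubated at 25 °C for 1 h with 200 nM protein in PBS, 2% BSA, salmon testes DNA and 50 µM zinc acetate, and washed. The protein was an N-terminal polyhistidine–DsRed transcription factor fusion from E. coli BL21-CodonPlus, purified on Ni–NTA.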

Sequence	binding signal
TAAGTAATTGATTGGTAGCCAGCTTCTAACTTCTAGCTTACGGAGTCACCTAGTGCAG	63600 fluorescence intensity (a.u.)
GTTCGTTCGTTCGTTGATTGATTGTGTTGAATTAATTGAGCGGAGTCACCTAGTGCAG	27600 fluorescence intensity (a.u.)
CTGACAGGTATTATTGCTTGATATATTTTACTCACTTTACCGGAGTCACCTAGTGCAG	14800 fluorescence intensity (a.u.)
CTATCATATTGACAGCTTTGTAATTGCTTTTGACAGGTTCCGGAGTCACCTAGTGCAG	26400 fluorescence intensity (a.u.)
TGTAATCTATCAAGAATCCATTACTGAGACACAAATGCATCGGAGTCACCTAGTGCAG	4280 fluorescence intensity (a.u.)
TGATTTAATTAATTAATTAATGGCCTTGTTATTGGATGCTCGGAGTCACCTAGTGCAG	47100 fluorescence intensity (a.u.)
TCATGGTGATTGCGGCATGAGAGAGTGAGGGTTCTGCGAGCGGAGTCACCTAGTGCAG	10300 fluorescence intensity (a.u.)
CTGATTTGACTGAATGAATGAATTAATTAATGAGATGTATCGGAGTCACCTAGTGCAG	61600 fluorescence intensity (a.u.)
GTGATTGGCGCGATCCGTGCGCTTGCCGTCTTGCCGGCGTCGGAGTCACCTAGTGCAG	30100 fluorescence intensity (a.u.)
ATGATTGGAGTCAAATTGAACTTGTACTGATGTGGAGGAGCGGAGTCACCTAGTGCAG	53400 fluorescence intensity (a.u.)
TAAACTCCAAGTTGATTATCCAACGAATCGTAGCCTCGAGCGGAGTCACCTAGTGCAG	5690 fluorescence intensity (a.u.)
TCTGATTAATTTGACGGCCACAAAATACTTAGTTTGGCAACGGAGTCACCTAGTGCAG	65000 fluorescence intensity (a.u.)
TATATTATTTGTCAATCTTATTGTCAACTTATTAATCATCCGGAGTCACCTAGTGCAG	7160 fluorescence intensity (a.u.)
ATTGATTTTATTAAGTAACTGTGTGCTAATTAATTGTTCACGGAGTCACCTAGTGCAG	28300 fluorescence intensity (a.u.)
GTAATTAATTACTTGATTAACAATTAAATAATAATAGTTACGGAGTCACCTAGTGCAG	33200 fluorescence intensity (a.u.)
AGTTATAATGGAATTAATTATAATTATAGTATAGTTAGATCGGAGTCACCTAGTGCAG	28600 fluorescence intensity (a.u.)
CAACTATTATATAAATTGGCTATTATATTAGCTATAGATGCGGAGTCACCTAGTGCAG	11400 fluorescence intensity (a.u.)
ACTAATTTGGTATTATAACTGTTGCTAATTATTCTATAAACGGAGTCACCTAGTGCAG	21700 fluorescence intensity (a.u.)
TTAAATTTAATTAAATTTAAAGCAGTTTGATTTTGACCAACGGAGTCACCTAGTGCAG	56000 fluorescence intensity (a.u.)

Sequence	binding signal
ATTAACTATAAATGATTTGGAGTCAATAGTTGGCTATAATCGGAGTCACCTAGTGCAG	16100 fluorescence intensity (a.u.)
GGGAGAGGTGATGAGTGATTGGAGTAGAGGGGAGATGAGGCGGAGTCACCTAGTGCAG	12600 fluorescence intensity (a.u.)
AACGCAATCAGTGGGAGATCAATCGCAAAATCACCATCATCGGAGTCACCTAGTGCAG	11000 fluorescence intensity (a.u.)
ACTATCGTAGGTAGCCAATCAATTTAACATTTCACTCAAGCGGAGTCACCTAGTGCAG	3630 fluorescence intensity (a.u.)
CGTTAATCGTTGTGATTGATGTCGGATATGTTTGCCACCACGGAGTCACCTAGTGCAG	58600 fluorescence intensity (a.u.)
TGCCGATTGATCTTTTATCCTTTGGGGCATATGCTCGAGTCGGAGTCACCTAGTGCAG	24400 fluorescence intensity (a.u.)
ATTTAATTAATATGTTAATGAGCTAATCCGTTTTCGGGACCGGAGTCACCTAGTGCAG	52300 fluorescence intensity (a.u.)
TAGCTTAGCTCGTATTCGTATAAAACGTAGTACAAGGTTCCGGAGTCACCTAGTGCAG	61300 fluorescence intensity (a.u.)
GGGCATAAATTTTGGTGATTTTCGGTTTTCTGAAGTTCCTCGGAGTCACCTAGTGCAG	7130 fluorescence intensity (a.u.)
ATGACTGATTTATGACAGCCGTGCATGTGTATTTGTGTACCGGAGTCACCTAGTGCAG	55500 fluorescence intensity (a.u.)
TAATTAATTGATTAATGACTAAACTTGGCCATCAACCGCTCGGAGTCACCTAGTGCAG	64800 fluorescence intensity (a.u.)
TAATTAATTAATTGATTGATTGATTTGAAACTGATTAATTCGGAGTCACCTAGTGCAG	56200 fluorescence intensity (a.u.)
TCTTAATTGAAAGAGTTTTCATCATGTCTTTCAGTCACCACGGAGTCACCTAGTGCAG	53900 fluorescence intensity (a.u.)
TTACGATGATATATAATTGGACGGAAGCAGCGATCATGCTCGGAGTCACCTAGTGCAG	14100 fluorescence intensity (a.u.)
ATCTAAATTGTTTTAGATTTGTGCACAAGAACAAAAGAGACGGAGTCACCTAGTGCAG	16800 fluorescence intensity (a.u.)
GCGGATTAATTACTACTGGGCTGGCATTCTGATCACTTTGCGGAGTCACCTAGTGCAG	25400 fluorescence intensity (a.u.)
GTGTAATTACACTATAATTGCACTATAATTATATCTGTCACGGAGTCACCTAGTGCAG	61500 fluorescence intensity (a.u.)
TTTATATTATTTGTCAATCTTATTGTCAACTTATTAATCACGGAGTCACCTAGTGCAG	5140 fluorescence intensity (a.u.)
CTAGCCACTTGGTATAATTGACTGAGTCTTGATAAAGCTTCGGAGTCACCTAGTGCAG	7350 fluorescence intensity (a.u.)

Sequence	binding signal
CCTCCTGTTAACTCGTATCACCTCCCTCCCTCACTGAACCCGGAGTCACCTAGTGCAG	7850 fluorescence intensity (a.u.)
CATTGGAATTGATGATCACATTATACATGGATTTGACCCACGGAGTCACCTAGTGCAG	30600 fluorescence intensity (a.u.)
CCTAATTTCTAACATTATATTGTTGCTTAGTGTACTAACTCGGAGTCACCTAGTGCAG	18700 fluorescence intensity (a.u.)
AAAATTTAAATTTTCAGGCTTAAATTTGAAATTGATTTTACGGAGTCACCTAGTGCAG	7780 fluorescence intensity (a.u.)
ATTGATAATTAGTTCACCGAAGTAGTAGGGCGCGACACGCCGGAGTCACCTAGTGCAG	15900 fluorescence intensity (a.u.)
GTTTTATTCTGATTAAATTAAATGCCACAGGGACATTGTCCGGAGTCACCTAGTGCAG	9600 fluorescence intensity (a.u.)
TATGTGATTATCTTCTCCATACCATCATGTTCTAGATACGCGGAGTCACCTAGTGCAG	24900 fluorescence intensity (a.u.)
AGGTGTTGATTTTGGGTGGCGGGCCCAATCGGATAGGCCACGGAGTCACCTAGTGCAG	3770 fluorescence intensity (a.u.)
GTAGAGTAATTAAGTATATCCTTTTGTTCTAGTACATCGGCGGAGTCACCTAGTGCAG	4870 fluorescence intensity (a.u.)
TATGAATTGACTATTATATTGGCTATGGATGATTTGTAGTCGGAGTCACCTAGTGCAG	30100 fluorescence intensity (a.u.)
TTTATCAAATTATCGTTTGTGTACTCTAGCTGGTCCTGGACGGAGTCACCTAGTGCAG	3870 fluorescence intensity (a.u.)
TTCACGCTTGATTGGGCTGGGATTAAGGCCCATTTATACACGGAGTCACCTAGTGCAG	23500 fluorescence intensity (a.u.)
CCGTTGGATTGGAATCGGAGGGCCTACAATGACTGAGTGCCGGAGTCACCTAGTGCAG	5860 fluorescence intensity (a.u.)
GAAATTATTGCTGAAATTTTGTCCTTCATAGTGTGCTGTTCGGAGTCACCTAGTGCAG	12200 fluorescence intensity (a.u.)
TCGTTGTAATAATTTGATTTCTTTTGCAGACGGTCTTTATCGGAGTCACCTAGTGCAG	5300 fluorescence intensity (a.u.)
AGATAATTTAATTGTTAACCATGTATGGCTGTAAGGGTATCGGAGTCACCTAGTGCAG	43900 fluorescence intensity (a.u.)
ATGATTAATACTTAATTAATTATGTGCGCTCATGGATCACCGGAGTCACCTAGTGCAG	56400 fluorescence intensity (a.u.)
ACCAATTATAAACACAAGTTAATGGGCAAATGACATGGAACGGAGTCACCTAGTGCAG	11500 fluorescence intensity (a.u.)
